Laboratory results as given in PubChem BioAssay (NCATS).
Results filed as inconclusive are left out. The source made the active and inactive calls. The call rests on the fitted dose curve; in most records, active means well fitted curve in the direction sought with a large enough effect; inconclusive means small, poorly fitted or top-dose-only effect, or another doubt; inactive means no such curve, though single readings can be large or run the other way.

target: Protein phosphatase 1D (Homo sapiens) (UniProt O15297); assay: Rhodamine-PBP qHTS Assay for Modulators of WT P53-Induced Phosphatase 1 (WIP1) (AID 1347425); details: recombinant WIP1, Rhodamine-PBP phosphate fluorescence, real-time; series mostly up to 57.5 µM
Sequence (O15297 whole entry, looked up): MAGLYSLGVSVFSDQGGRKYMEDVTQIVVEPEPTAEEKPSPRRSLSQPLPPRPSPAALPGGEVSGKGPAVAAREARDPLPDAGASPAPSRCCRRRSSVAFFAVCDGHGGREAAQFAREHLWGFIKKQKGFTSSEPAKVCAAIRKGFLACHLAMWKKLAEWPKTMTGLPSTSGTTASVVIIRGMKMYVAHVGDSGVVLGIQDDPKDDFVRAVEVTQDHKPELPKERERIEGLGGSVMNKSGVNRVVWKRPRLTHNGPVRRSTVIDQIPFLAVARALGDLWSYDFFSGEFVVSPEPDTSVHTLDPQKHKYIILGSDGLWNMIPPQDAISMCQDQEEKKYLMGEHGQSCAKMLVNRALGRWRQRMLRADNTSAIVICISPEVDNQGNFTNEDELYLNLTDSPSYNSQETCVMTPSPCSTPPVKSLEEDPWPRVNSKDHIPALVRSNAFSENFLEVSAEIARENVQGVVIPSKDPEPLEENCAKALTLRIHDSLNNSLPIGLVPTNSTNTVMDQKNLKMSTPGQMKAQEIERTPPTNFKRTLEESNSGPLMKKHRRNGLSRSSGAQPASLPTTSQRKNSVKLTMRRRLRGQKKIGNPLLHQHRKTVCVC
Method in brief: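 The read-out is the change in Rhodamine-PBP fluorescence (f1 - f0, ex 525/em 598 nm) as Pi is released, read each minute for 11 min. Final reaction: 5 nM WIP1, 10 uM phosphopeptide VEPPL-pS-QETFS, 10 uM Rh-PBP, 50 mM Tris-HCl pH 7.5, 30 mM MgCl2. Compound was preincubated with enzyme for 1 hour at room temperature.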

SMILES	outcome
CC(C)=CCC/C(C)=C/CC/C(C)=C/C(=O)OCC(=O)[C@@]1(O)CC[C@H]2[C@@H]3CCC4=CC(=O)C=C[C@]4(C)[C@H]3[C@@H](O)C[C@@]21C	inactive
O=C(O)C(=O)Nc1cccc(-c2nn[nH]n2)c1	inactive
CC1(C)O[C@@H]2C[C@H]3[C@@H]4C[C@H](F)C5=CC(=O)C=C[C@]5(C)[C@@]4(F)[C@@H](O)C[C@]3(C)[C@]2(C(=O)CO)O1	inactive
O=C(O)c1ccc(OCCN2CCCCC2)cc1	inactive
Oc1ccc(CCNCCCCCCNCCc2ccccc2)cc1O	inactive
CNC(=O)c1cnn(-c2nc(N)c3ncn([C@@H]4O[C@H](CO)[C@@H](O)[C@H]4O)c3n2)c1	inactive
CCCc1c2oc(C(=O)O)cc(=O)c2cc2c(=O)cc(C(=O)O)n(CC)c12	inactive
CC(C)C(=O)Nc1cccc(C(F)(F)F)c1	inactive
O=C(O)c1ccccc1Nc1cc(Cl)ccc1C(=O)O	inactive
C[C@H]1C[C@H]2[C@@H]3CCC4=CC(=O)C=C[C@]4(C)[C@H]3C(=O)C[C@]2(C)[C@@]1(O)C(=O)CO	inactive
CNC[C@H](O)[C@@H](O)[C@H](O)[C@H](O)CO	inactive
